The values below come from PubChem BioAssay (Tox21).

Records with an inconclusive call do not appear. The source holds several records for some structures; these can differ, active in one and inactive in another. Activity calls are given as the source filed them. Unless noted, calls come from the whole dose curve; as a rule, active = well fitted curve in the direction sought with a large enough effect in the repeat runs; inconclusive = weak or mixed curves; inactive = no such curve, though single readings can be large; an effect the other way counts as inactive or inconclusive.

Assay [1] in a line: qHTS assay to identify small molecule antagonists of the thyroid receptor (TR) signaling pathway - cell viability counter screen (AID 743064). Note: nearly all actives have a fitted effect of over 50% in size. An outline of the steps:
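Viability of T3-stimulated (1 nM final) GH3.TRE-Luc cells is measured by CellTiter-Fluor fluorescence after 23.5 h compound exposure at 37 °C plus 30 min reagent incubation.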
(qHTS replaces the single test concentration by a dilution series.)

Assay [2] in a line: qHTS assay to identify small molecule antagonists of the thyroid receptor (TR) signaling pathway (AID 743065). Note: series mostly up to about 70 µM; nearly all actives have a fitted effect of over 55% in size. An outline of the steps: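 GH3.TRE-Luc rat pituitary cells carrying two TR response elements driving luciferase were plated for 4 h, given compound plus 1 nM T3 (final), and incubated 23.5 h at 37 C. ONE-Glo luminescence measured reporter inhibition; CellTiter-Fluor fluorescence tracked cytotoxicity.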

The subject of assay [3] is thyroid hormone receptor (rat, GH3 cells). The assay can be described thus: qHTS assay to identify small molecule agonists of the thyroid receptor (TR) signaling pathway (AID 743066; calls by dose curve).
For assay [4], the target named is Estrogen receptor (Homo sapiens) (UniProt P03372). The experiment in a line: qHTS assay to identify small molecule antagonists of the estrogen receptor alpha (ER-alpha) signaling pathway (AID 743069; active = well fitted curve in the direction sought with a large enough effect in the signal ratio in the repeat runs, not every such curve was filed as active; the % refers to the signal ratio). The procedure, abridged:
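HEK293 cells stably carrying an ER-alpha-UAS-bla beta-lactamase reporter were pre-cultured overnight in 2% charcoal-stripped FBS medium. Test compounds in DMSO were added together with 17beta-estradiol for 18 hr at 37C. Read-out was fluorescence after 2 hr with LiveBLAzer B/G FRET substrate at room temperature.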

Assay [5] can be described thus: qHTS assay to identify small molecule antagonists of the estrogen receptor alpha (ER-alpha) signaling pathway - cell viability counter screen (AID 743074; calls by dose curve; note: nearly all actives have a fitted effect of over 45% in size).
The target of assay [6] is Estrogen receptor (Homo sapiens) (UniProt P03372). The assay can be described thus: qHTS assay to identify small molecule agonists of the estrogen receptor alpha (ER-alpha) signaling pathway (AID 743075; calls by dose curve; note: potency is the fitted concentration of half-maximal effect).
Estrogen receptor (Homo sapiens), sequence (P03372 whole entry, looked up): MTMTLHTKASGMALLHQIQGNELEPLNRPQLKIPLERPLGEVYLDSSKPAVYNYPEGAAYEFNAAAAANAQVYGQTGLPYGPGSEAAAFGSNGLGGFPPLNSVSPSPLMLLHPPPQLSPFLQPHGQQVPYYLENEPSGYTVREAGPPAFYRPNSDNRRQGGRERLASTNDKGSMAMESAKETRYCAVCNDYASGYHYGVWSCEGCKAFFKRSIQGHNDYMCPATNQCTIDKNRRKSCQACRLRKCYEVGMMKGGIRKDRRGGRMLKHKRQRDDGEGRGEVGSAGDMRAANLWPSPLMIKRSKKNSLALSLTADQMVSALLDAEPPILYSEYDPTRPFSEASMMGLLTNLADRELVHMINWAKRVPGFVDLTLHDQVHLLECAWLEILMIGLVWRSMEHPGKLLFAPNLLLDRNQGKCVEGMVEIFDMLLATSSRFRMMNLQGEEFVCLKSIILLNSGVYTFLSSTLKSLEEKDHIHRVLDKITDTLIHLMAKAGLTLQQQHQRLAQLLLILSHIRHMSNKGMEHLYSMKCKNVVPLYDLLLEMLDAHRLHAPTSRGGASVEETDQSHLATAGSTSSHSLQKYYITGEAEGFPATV
The target is the same in assay [7]. The experiment in a line: qHTS assay to identify small molecule agonists of the estrogen receptor alpha (ER-alpha) signaling pathway using the BG1 cell line (AID 743079). Note: nearly all actives have a fitted effect of over 20% in size. Note: potency is the fitted concentration of half-maximal effect.
A short description of assay [8]: qHTS assay to identify small molecule antagonists of the estrogen receptor alpha (ER-alpha) signaling pathway using the BG1 cell line (AID 743080; calls by dose curve; note: series mostly up to about 70 µM; nearly all actives have a fitted effect of over 25% in size). The procedure, abridged: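 Antagonist mode: compounds in DMSO were pinned onto BG1-Luc-4E2 cells alongside 17beta-estradiol agonist, incubated 21.5 h, and ERE-driven luciferase measured with ONE-Glo. Cytotoxicity was multiplexed using CellTiter-Fluor fluorescence.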

A short description of assay [9]: qHTS assay to identify small molecule antagonists of the estrogen receptor alpha (ER-alpha) signaling pathway using the BG1 cell line - cell viability counter screen (AID 743081).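 Note: compound given together with 17beta-estradiol as the ER stimulus; series mostly up to about 70 µM; nearly all actives have a fitted effect of over 45% in size.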
The target of the next assay is Aromatase (Homo sapiens) (UniProt P11511). The assay can be described thus: qHTS assay to identify aromatase inhibitors (AID 743083). Note: series mostly up to about 70 µM; nearly all actives have a fitted effect of over 55% in size.
Aromatase (Homo sapiens), sequence (P11511 whole entry, looked up): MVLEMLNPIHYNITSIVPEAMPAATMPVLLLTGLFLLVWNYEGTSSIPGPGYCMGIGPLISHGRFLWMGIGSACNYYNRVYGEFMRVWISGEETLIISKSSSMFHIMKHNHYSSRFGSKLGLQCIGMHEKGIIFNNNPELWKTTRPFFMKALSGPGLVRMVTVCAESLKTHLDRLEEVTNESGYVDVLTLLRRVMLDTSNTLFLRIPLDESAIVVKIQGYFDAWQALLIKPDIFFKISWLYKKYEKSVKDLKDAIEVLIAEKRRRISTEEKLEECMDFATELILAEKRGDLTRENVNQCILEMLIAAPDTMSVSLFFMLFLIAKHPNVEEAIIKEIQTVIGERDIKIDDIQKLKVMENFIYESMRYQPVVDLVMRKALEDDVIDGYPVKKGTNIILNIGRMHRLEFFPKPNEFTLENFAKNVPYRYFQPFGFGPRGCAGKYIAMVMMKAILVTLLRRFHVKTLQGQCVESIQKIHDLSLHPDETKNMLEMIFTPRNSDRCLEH

As for `CCOC(=O)Nc1ccc(NCc2ccc(F)cc2)nc1N`, the Potency result in assay [1], in assay [2], in assay [6] and in assay [9] was “inactive” in each case. Also, the compound was classed as inactive in assay [3], in assay [4], in [5] and in assay [8]. In assay [7], the Potency is 3.35 µM (active) and inactive.

For the compound `O=c1cc(CO)occ1O`, the Potency entry (in assay [1]; in [2]; in assay [6]; in [7]; in assay [9]; in the assay with Aromatase (Homo sapiens)) was “inactive” each time. Further, the result in [3], in assay [4], in assay [5] and in assay [8] was inactive.

With `O=c1n(CCO)c(=O)n(CCO)c(=O)n1CCO`, the Potency entry (in assay [1]; in [2]; in assay [6]; in assay [7]; in [9]; with Aromatase (Homo sapiens)) was “inactive” each time. Also, the outcome in assay [3], in assay [4], in assay [5] and in assay [8] was inactive.

Turning to `NC(=O)Nc1ccccc1`, the Potency result (in [1]; in [2]; in assay [6]; in assay [7]; in assay [9]; with Aromatase (Homo sapiens)) was “inactive” each time. The compound was called inactive in assay [3], in assay [4], in assay [5] and in assay [8].

For the compound `CCCCCSCCCCC`, the Potency result (in assay [1]; in assay [2]; in assay [6]; in assay [7]; in [9]; with Aromatase (Homo sapiens)) was “inactive” each time. The call in assay [3], in assay [4], in assay [5] and in assay [8] was inactive.

For the compound `c1ccc([C@H]2CN3CCSC3=N2)cc1`, the Potency entry (in assay [1]; in assay [2]; in [9]; with Aromatase (Homo sapiens)) was “inactive” each time. The outcome in [3], in assay [4], in assay [5] and in assay [8] was inactive. Further, the Potency in [6] is 0.0601 µM [fluorescent] (active); in assay [7], 11.9 µM (active).

Turning to `CCCCCCCCCCCCCCCCC`, the Potency result (in [1]; in assay [2]; in assay [6]; in [9]; with Aromatase (Homo sapiens)) was “inactive” throughout. The compound was classed as inactive in assay [3], in assay [4], in assay [5] and in assay [8]. Besides, the Potency in [7] is 61.1 µM (active).

As to `CS(=O)(=O)O`, the Potency result (in assay [1]; in assay [2]; in [6]; in assay [7]; in [9]; in the assay with Aromatase (Homo sapiens)) was “inactive” each time. The compound was called inactive in assay [3], in [4], in assay [5] and in assay [8].

Regarding `CCSC(=O)N(CC(C)C)CC(C)C`, the Potency result (in assay [1]; in assay [2]; in [6]; in assay [7]; in [9]; with Aromatase (Homo sapiens)) was “inactive” throughout. Further, the result in [3], in assay [4], in assay [5] and in [8] was inactive.

As for `CCOC(C)(C)C`, the Potency result (in assay [1]; in [2]; in assay [6]; in assay [7]; in assay [9]; in the assay with Aromatase (Homo sapiens)) was “inactive” each time. Moreover, the result in [3], in [4], in assay [5] and in assay [8] was inactive.

For `O=C(O)Cc1ccc(CCNS(=O)(=O)c2ccc(Cl)cc2)cc1`, the Potency result (in [1]; in assay [2]; in assay [6]; in [7]; in assay [9]; with Aromatase (Homo sapiens)) was “inactive” each time. Also, the call in assay [3], in assay [4], in assay [5] and in assay [8] was inactive.

Turning to `CCCCC(CC)COC(=O)c1ccccc1O` (centres undefined), the Potency result (in [1]; in assay [2]; in assay [6]; in assay [9]; in the assay with Aromatase (Homo sapiens)) was “inactive” in each case. Further, the compound was called inactive in assay [3], in [4], in assay [5] and in assay [8]. Moreover, the Potency in [7] is 16.8 µM (active).

On to `CC(C(=O)O)c1ccc(CC2CCCC2=O)cc1` (centres undefined), for which the Potency entry (in [1]; in [2]; in [6]; in assay [7]; in [9]; with Aromatase (Homo sapiens)) was “inactive” each time. The result in assay [3], in assay [4], in assay [5] and in assay [8] was inactive.

For the compound `NS(=O)(=O)c1cc2c(cc1Cl)NC(C1CC3C=CC1C3)NS2(=O)=O` (centres undefined), the Potency entry (in assay [1]; in assay [2]; in assay [6]; in assay [7]; in assay [9]; in the assay with Aromatase (Homo sapiens)) was “inactive” throughout. The call in assay [3], in assay [4], in assay [5] and in assay [8] was inactive.

On to `OCCOc1ccc(OCCO)cc1`, for which the Potency result (in assay [1]; in [2]; in [6]; in assay [7]; in [9]; with Aromatase (Homo sapiens)) was “inactive” in each case. In addition, the compound was classed as inactive in assay [3], in [4], in assay [5] and in [8].

As to `C[C@@H]1CCN(C(=O)[C@H](CCCN=C(N)N)NS(=O)(=O)c2cccc3c2NC[C@H](C)C3)[C@@H](C(=O)O)C1`, the Potency entry (in assay [1]; in [2]; in assay [6]; in [7]; in [9]; with Aromatase (Homo sapiens)) was “inactive” in each case. Further, the compound was called inactive in assay [3], in assay [4], in [5] and in assay [8].

Consider `O=[N+]([O-])c1ccc(F)cc1F`, for which the Potency result (in [1]; in [2]; in assay [6]; in assay [7]; in [9]; with Aromatase (Homo sapiens)) was “inactive” in each case. In addition, the outcome in assay [3], in assay [4], in [5] and in assay [8] was inactive.

For the compound `N=c1nc(N2CCCCC2)cc(N)n1O`, the Potency result (in assay [1]; in assay [2]; in assay [6]; in assay [7]; in assay [9]; with Aromatase (Homo sapiens)) was “inactive” throughout. Besides, the outcome in assay [3], in assay [4], in assay [5] and in assay [8] was inactive.

In the case of `NCCCNCCSP(=O)(O)O`, the Potency entry (in assay [1]; in assay [2]; in assay [6]; in assay [7]; in assay [9]; in the assay with Aromatase (Homo sapiens)) was “inactive” throughout. For the same compound, the compound was called inactive in assay [3], in assay [4], in assay [5] and in assay [8].

Consider `Cc1ccc(Cl)cc1Cl`, for which the Potency entry (in assay [1]; in assay [2]; in [6]; in assay [7]; in assay [9]; with Aromatase (Homo sapiens)) was “inactive” throughout. For the same compound, the compound was classed as inactive in assay [3], in [4], in [5] and in assay [8].

`CC(C)NC(=O)NC(C)C`: the Potency entry (in assay [1]; in assay [2]; in [6]; in assay [7]; in assay [9]; in the assay with Aromatase (Homo sapiens)) was “inactive” throughout. Also, the compound was called inactive in assay [3], in assay [4], in assay [5] and in assay [8].

On to `CC(C)CCCC(C)N` (centres undefined), for which the Potency result (in [1]; in [2]; in [6]; in assay [9]; with Aromatase (Homo sapiens)) was “inactive” in each case. For the same compound, the call in assay [3], in [4], in assay [5] and in assay [8] was inactive. Further, in assay [7], the Potency was 21.1 µM (active).

With `CO[Si](CCCOCC1CO1)(OC)OC` (centres undefined), the Potency entry (in [1]; in [2]; in assay [6]; in assay [7]; in [9]; with Aromatase (Homo sapiens)) was “inactive” each time. Besides, the compound was called inactive in assay [3], in assay [4], in assay [5] and in assay [8].

`COC(=O)NN`: the Potency entry (in assay [1]; in [2]; in assay [6]; in assay [7]; in assay [9]; with Aromatase (Homo sapiens)) was “inactive” each time. Besides, the outcome in [3], in assay [4], in assay [5] and in assay [8] was inactive.
